According to PubChem BioAssay (NCI):
About 83,000 compounds went through this panel and 20% of them were active in at least one assay; those are over-represented in the sample as a whole.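 96-well plates, one dose, 48 hours. Percent growth reported; active if below 10.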 Activity calls are given as the source filed them.

What was measured:
Test in all cases: NCI-60 one-dose screen, 48 h (100 = growth as untreated, 0 = no growth, -100 = all killed)
Conditions in all cases: 10 µM
T-47D breast = system: T-47D breast
BT-549 breast = system: BT-549 breast
MDA-MB-435 melanoma = system: MDA-MB-435 melanoma
SW-620 colon = system: SW-620 colon
MCF7 breast = system: MCF7 breast
HCT-116 colon = system: HCT-116 colon
HCC-2998 colon = system: HCC-2998 colon
KM12 colon = system: KM12 colon

Measured: growth

O=C1CC[C@@H](C(=O)N[C@H]2CSSC[C@@H](C(=O)NCCc3ccccc3)NC(=O)[C@H](Cc3ccccc3)NC(=O)[C@@H]3CCCN3C(=O)[C@@H]3CCCN3C2=O)N1
inactive: T-47D breast 25.3% | BT-549 breast 106% | MDA-MB-435 melanoma 109% | SW-620 colon 102% | MCF7 breast 95.8% | HCT-116 colon 95.8% | HCC-2998 colon 94.3% | KM12 colon 105%

CCCCCCCC/C=C/CCCCCCCCC1=NCCN1CCO
inactive: T-47D breast 79.7% | BT-549 breast 83.1% | MDA-MB-435 melanoma 68.9% | SW-620 colon 40% | MCF7 breast 71.2% | HCC-2998 colon 97.8% | KM12 colon 62.5%
active: HCT-116 colon 7.94%

COc1ccc2nc(-c3ccccc3)cc(C(C)=O)c2c1
inactive: T-47D breast 69.5% | BT-549 breast 93.6% | MDA-MB-435 melanoma 98% | SW-620 colon 99.9% | MCF7 breast 72.6% | HCT-116 colon 91.2% | HCC-2998 colon 107% | KM12 colon 103%

COc1ccc(C(=O)/C=C/c2cc(-c3ccc4c(c3)OCO4)n[nH]2)cc1OC
inactive: T-47D breast 43.8% | BT-549 breast 41.4% | MDA-MB-435 melanoma 73.5% | SW-620 colon 36.4% | MCF7 breast 27.2% | HCT-116 colon 18.4% | HCC-2998 colon 91.3% | KM12 colon 54.1%

CC1(CO)CCCC12OCCO2 (stereo not given)
inactive: T-47D breast 111% | BT-549 breast 99.9% | MDA-MB-435 melanoma 92.8% | SW-620 colon 108% | MCF7 breast 95.2% | HCT-116 colon 105% | HCC-2998 colon 111% | KM12 colon 112%

CCCCCCCCCCSC(=N)N (tested in a mixture with another compound)
inactive: T-47D breast 28% | BT-549 breast 75% | MDA-MB-435 melanoma 79.6% | SW-620 colon 38.6% | MCF7 breast 36.6% | HCT-116 colon 55.6% | KM12 colon 45.3%
active: HCC-2998 colon -57.9%

Nc1ccc(Sc2ccc3c4c2cccc4c(=O)n2c4ccccc4nc32)cc1
inactive: T-47D breast 39.6% | BT-549 breast 59.1% | MDA-MB-435 melanoma 80.2% | SW-620 colon 46.3% | MCF7 breast 23.6% | HCT-116 colon 46.8% | HCC-2998 colon 80.7% | KM12 colon 73.6%

CCCCOCC(=O)NC(NP(=O)(N(C)C)N(C)C)C(Cl)(Cl)Cl (stereo not given)
active: T-47D breast 7.73%
inactive: BT-549 breast 117% | MDA-MB-435 melanoma 102% | SW-620 colon 108% | MCF7 breast 103% | HCT-116 colon 96.6% | HCC-2998 colon 103% | KM12 colon 133%

O=C1CC[C@@H](C(=O)N[C@H]2CSSC[C@@H](C(=O)N/C=C/c3ccc(O)cc3)NC(=O)[C@H](Cc3ccccc3)NC(=O)[C@@H]3CCCN3C(=O)[C@@H]3CCCN3C2=O)N1
inactive: T-47D breast 78.3% | BT-549 breast 120% | MDA-MB-435 melanoma 104% | SW-620 colon 97.2% | MCF7 breast 96.8% | HCT-116 colon 99.7% | HCC-2998 colon 98.9% | KM12 colon 97.9%

COCc1cc2c(cc1Br)OCO2
inactive: T-47D breast 98.4% | BT-549 breast 105% | MDA-MB-435 melanoma 108% | SW-620 colon 103% | MCF7 breast 96.4% | HCT-116 colon 98.6% | HCC-2998 colon 95.9% | KM12 colon 104%

C=CCNC(=S)NN
inactive: T-47D breast 50.5% | BT-549 breast 99.2% | MDA-MB-435 melanoma 95.4% | SW-620 colon 85.5% | HCC-2998 colon 107% | KM12 colon 98.6%
active: MCF7 breast 8.89% | HCT-116 colon 6.82%

CC(C)(C)CC(C)(C)c1ccc(O)c(Cc2ccc(Cl)cc2Cl)c1
active: T-47D breast -72.9% | BT-549 breast -95.1% | MDA-MB-435 melanoma -81.1% | SW-620 colon -84.9% | MCF7 breast -88.9% | HCT-116 colon -91.8% | HCC-2998 colon -89.1% | KM12 colon -88.5%

O=C(/C=C/c1ccc(Cl)cc1)c1ccc(Br)cc1
inactive: T-47D breast 79.7% | BT-549 breast 102% | MDA-MB-435 melanoma 99.1% | SW-620 colon 102% | MCF7 breast 26.3% | HCT-116 colon 75.5% | HCC-2998 colon 95% | KM12 colon 93.8%

O=C/C=C/c1ccc([N+](=O)[O-])cc1Cl
active: HCT-116 colon 2.9%
inactive: T-47D breast 86.4% | BT-549 breast 106% | MDA-MB-435 melanoma 95.9% | SW-620 colon 90% | MCF7 breast 62.8% | HCC-2998 colon 111% | KM12 colon 95.6%

Cc1ccccc1[P+](Cc1ccccc1)(c1ccccc1)c1ccccc1
active: T-47D breast -3.4% | MDA-MB-435 melanoma 1% | KM12 colon 8.7%
inactive: BT-549 breast 10.3% | SW-620 colon 30% | MCF7 breast 10.4% | HCT-116 colon 12.7% | HCC-2998 colon 16.5%

COc1cccc2c1O/C(=C\c1ncc([N+](=O)[O-])n1C)C2=O
active: BT-549 breast -63.6% | MDA-MB-435 melanoma -62.5% | SW-620 colon -20% | MCF7 breast 3.84% | HCT-116 colon -53.2% | HCC-2998 colon -54.9% | KM12 colon -50.6%
inactive: T-47D breast 97.5%

O=C(N/N=c1/ccoc2cccnc12)N1CCN(c2ncccn2)CC1
inactive: BT-549 breast 47.9% | MDA-MB-435 melanoma 34.9% | SW-620 colon 33.1% | MCF7 breast 11.2% | HCT-116 colon 16% | HCC-2998 colon 26.1% | KM12 colon 24.7%
active: T-47D breast 9.29%

C=CCn1c(C)nc2cc(Nc3nc(Nc4ccc5nc(C)n(CC=C)c5c4)c4ccccc4n3)ccc21
active: T-47D breast -60.3% | BT-549 breast -84% | MDA-MB-435 melanoma -76% | SW-620 colon -76.2% | MCF7 breast -89.3% | HCT-116 colon -96.5% | HCC-2998 colon -96.1% | KM12 colon -93.2%

CC(C)c1[nH]nc2c(NCc3ccc(-c4ccccn4)cc3)nc(SCCN(C)C)nc12
active: T-47D breast -6.72% | BT-549 breast -43.1% | MDA-MB-435 melanoma 0.81% | SW-620 colon 9.8% | MCF7 breast 4.04% | HCT-116 colon 9.24% | HCC-2998 colon -15.7% | KM12 colon 8.47%

CCSc1nc2c([nH]1)c(=O)n(C)c(=S)n2C
inactive: T-47D breast 99.6% | BT-549 breast 118% | MDA-MB-435 melanoma 109% | SW-620 colon 102% | MCF7 breast 113% | HCT-116 colon 114% | HCC-2998 colon 106% | KM12 colon 103%

CN1CCN(c2nc(-c3cccnc3)nc3sc4c(c23)CCCCCC4)CC1
inactive: T-47D breast 77.4% | BT-549 breast 95.3% | MDA-MB-435 melanoma 98.4% | SW-620 colon 102% | MCF7 breast 88.2% | HCT-116 colon 85.3% | HCC-2998 colon 56.7% | KM12 colon 100%

O=C1/C(=C/c2ccc(O)cc2)Oc2ccc(Cl)cc21
inactive: T-47D breast 72.2% | BT-549 breast 63.1% | MDA-MB-435 melanoma 82.5% | SW-620 colon 103% | MCF7 breast 43.2% | HCT-116 colon 65.7% | HCC-2998 colon 101% | KM12 colon 101%

c1ccc(CNc2nc(Nc3ccc(-c4nc5ccccc5[nH]4)cc3)c3cn[nH]c3n2)cc1
active: T-47D breast -30.6% | BT-549 breast -24.8% | MDA-MB-435 melanoma -6.74% | SW-620 colon 7.33% | MCF7 breast 1.71% | HCT-116 colon -54.5% | HCC-2998 colon -5.53% | KM12 colon 9.4%

COc1cccc(C2(C)Nc3ccccc3-c3nc4ccccc4n32)c1 (stereo not given)
inactive: T-47D breast 98.5% | BT-549 breast 108% | MDA-MB-435 melanoma 104% | SW-620 colon 108% | MCF7 breast 103% | HCT-116 colon 106% | HCC-2998 colon 106% | KM12 colon 108%

COc1ccc(-c2cn[nH]c2-c2cc(OC)c(OC)c(OC)c2)cc1
active: BT-549 breast -13.8% | MDA-MB-435 melanoma -19% | MCF7 breast 5.37% | HCT-116 colon 0.33% | HCC-2998 colon 6.62% | KM12 colon 4.39%
inactive: T-47D breast 45.6% | SW-620 colon 20.5%
